# In the supplement of paper PMC10338343:
# ± gives the standard deviation. The full ranking holds about 3,000 sequences; the median of “pre-steady-state target cleavage rate” is about 0.0079, and the highest 2% start at about 0.2. Shown is part of a subset that was picked to be rich in the highest values.
# Test system: MILI (PIWIL2) piRISC loaded with piRNA #2 (26 nt)
# Test: pre-steady-state target cleavage rate (min^-1); MIWI and MILI are mouse PIWI proteins and EfPiwi is from a freshwater sponge; tags in brackets are library labels; higher = faster piRNA-guided slicing of the target
# Conditions: guide: piRNA #2 5'p-UUAGGUAACCCAGUAGAUCCAGAGGA; auxiliary factor: 500 nM mouse GTSF1
# Experimental: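 Cleave-'n-Seq: a library of target RNAs (target site embedded in constant flanks, ACAGCATTCCGCGTTAGTGATATCCG... 5' flank; DNA-blocked outside the site) at 0.1 nM was incubated with 1 nM active mouse MILI or MIWI piRISC (synthetic 5'-monophosphorylated piRNA guide) with or without 500 nM mouse GTSF1 at 33 °C for 1 min to 16 h. Uncleaved targets were sequenced and normalised to non-target controls, and the pooled three trials were fitted to a burst-and-steady-state model to give the pre-steady-state cleavage rate (min^-1; k3 is constrained to at most 1e-4). Sequence is the target site only; target names encode pairing extent (gX:gY) and contiguous / 1-mismatch / 2-mismatch / bulge geometry. Fits with R² ≤ 0 are excluded.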
row,Sequence,pre-steady-state target cleavage rate
1,CUUAAGCUCUGGAUCUACUGGGUGUACCUAA,0.0345 ± 0.0091
2,CUUAACCUCUGGAUCUACUGGGUUUCCUAA,0.224 ± 0.062
3,CUUAAGGUCAGGAUCUACUGGGUUACCUUA,0.0166 ± 0.0094
4,CUUAACCUCUGGAUCAACUGGGUUUCCUAA,0.101 ± 0.038
5,CUUAAGCUCUGGUUCUACUGGGUUUCCUAA,0.219 ± 0.085
6,CUUAUCCUCUGGAUCUACUGGGUUACCAAA,0.13 ± 0.023
7,CUUAAGGUCAGGUUCUACUGGGUUACCUAA,0.0166 ± 0.0093
8,CUUAUCCUCUGCUUCUACUGGGUUACCUAA,0.157 ± 0.026
9,CUUAUCCUCUGGAUCAACUGGGUUACCUAA,0.0659 ± 0.012
10,CUUAAGCUCUCGGAUCUACUGGGUUACCUAA,0.064 ± 0.015
11,CUUAAGGUCUGCAUCUACUGGGUAACCUAA,0.00707 ± 0.006
12,CUUAAGCUCUGGAUCUACUGGGUUAGCUAA,0.094 ± 0.018
13,CUUAUCCUCUGGUUCUACUGGGUAACCUAA,0.268 ± 0.097
14,CUUAUCCUCUGGAUCUUCUGGGUUACCUAA,0.105 ± 0.019
15,CUUAAGCUCUGGAUGUACUGGGUUUCCUAA,0.0435 ± 0.021
16,CUUAAGCCUGGAUCUACUGGGUUACCUAA,0.104 ± 0.026
17,CUUAUCCUCUCGUUCUACUGGGUUACCUAA,0.136 ± 0.021
18,CUUAAGGUCUGGAUCUACUGGGUUUACCUAA,0.0618 ± 0.011
19,CUUAACCUCUGGAUCUAUUGGGUUACCUAA,0.0785 ± 0.023
20,CUUAUCCUCUGGAUGUACUGGGUAACCUAA,0.0198 ± 0.0082
21,CUUAAGGAGACCUAGUACUUGGUUACCUAA,< 0.0001
22,CUUAUCCUCUGGAUCUACUGGGUAUGCUAA,0.092 ± 0.023
23,CUUAUCCUCUGGAUCAACUGGGUUUCCUAA,0.199 ± 0.072
24,CUUAACCUCUGGUUCUACUGGGUAACCUAA,0.14 ± 0.044
25,CUUAUCCUCUGGUUCUUCUGGGUUACCUAA,0.338 ± 0.088
26,CUUAAGCUCUGGAUUACUGGGUUACCUAA,0.0142 ± 0.0047

row,Sequence,pre-steady-state target cleavage rate
1,CUUAUCCUCUGCAUCUACUGGGUUACCUUA,0.466 ± 0.13
2,CUUAAGCUCUGGAUCUAAUGGGUUACCUAA,0.0186 ± 0.0042
3,CUUAUCCUCUGGAUCUACUGGGUUUCGUAA,0.171 ± 0.071
4,CUUAACCUCUCGAUCUACUGGGUUUCCUAA,0.138 ± 0.035
5,CUUAUCCUCUGGAUCUACUGGGAUAGCUAA,0.0182 ± 0.0088
6,CUUAAGCUCUGGAUCUACUGGGCUUACCUAA,0.019 ± 0.0061
7,CUUAAGGAAUGGAUCUACUGGGUUACCUAA,0.0666 ± 0.015
8,CUUAAGCUCUGGAUCUACUGGGUUUGCUAA,0.144 ± 0.031
9,CUUAUCCUCUGGAUCUACUGGGUUACCUUA,0.13 ± 0.026
10,CUUAUCCUCUGGAUCUCCUGGGUUACCUAA,0.459 ± 0.18
11,CUUAUCCUCUGGAAUCUACUGGGUUACCUAA,0.156 ± 0.035
12,CUUAACCUCUGCAUCUACUGGGUUACCUUA,0.178 ± 0.048
13,CUUAUCCUGCUGGAUCUACUGGGUUACCUAA,0.0776 ± 0.018
14,CUUAACCUCUGUAUCUACUGGGUUACCUAA,0.071 ± 0.013
15,CUUAAGGAGACCUAGAUCUGGGUAACCAAA,< 0.0001
16,CUUAUCCUCUGGUUCUACUGGGUUACCUUA,1.12 ± 0.39
17,CUUAUCCUCUGGAUCUAUUGGGUUACCUAA,0.139 ± 0.036
18,CUUAAGCUCUGGAUCAACUGGGUUUCCUAA,0.0481 ± 0.015
19,CUUAUCCUCUGGGAUCUACUGGGUUACCUAA,0.137 ± 0.023
20,CUUAUACCUCUGGAUCUACUGGGUUACCUAA,0.251 ± 0.058
21,CUUAUCCUCUGGAUCCUACUGGGUUACCUAA,0.0665 ± 0.018
22,CUUAUGCUCUGGAUCUACUGGGUAACCUAA,0.0539 ± 0.012
23,CUUAACAUCUGGAUCUACUGGGUUACCUAA,0.114 ± 0.019
24,CUUAAGGUCUGGAUCUACUGGGUUACCUUAA,0.0607 ± 0.015
25,CUUAAGCUCUGGUAUCUACUGGGUUACCUAA,0.15 ± 0.038
26,CUUAUCCUCUGGAUCUACUGGAUUACCUAA,0.0307 ± 0.0083

row,Sequence,pre-steady-state target cleavage rate
1,CUUAAGGACAGGAUCUACAGGGUUACCUAA,0.0375 ± 0.014
2,CUUAUCCUCUGGUUGUACUGGGUUACCUAA,0.151 ± 0.031
3,CUUAAGCACUCGAUCUACUGGGUUACCUAA,0.417 ± 0.15
4,CUUAAGGUCUGGAUCUAGUGGGUUACGUAA,0.0114 ± 0.004
5,CUUAACCUCUGGAUCUACUGGGUUACCUUA,0.111 ± 0.026
6,CUUAAGCUCUGGAUCUACCGGGUUACCUAA,0.0213 ± 0.0061
7,CUUAUCCUCUGGAUCUACUGGGUUUCCUUA,0.413 ± 0.15
8,CUUAAGCACUGGUUCUACUGGGUUACCUAA,0.199 ± 0.043
9,CUUAAGGACUGGAUCUACUGGGUAUACCUAA,0.0248 ± 0.016
10,CUUAACCUCUGCAUGUACUGGGUUACCUAA,0.117 ± 0.016
11,CUUAACCUCUGGGUCUACUGGGUUACCUAA,0.169 ± 0.029
12,CUUAACCUCUCGAUCUACUGGGUAACCUAA,0.0796 ± 0.017
13,CUUAUCCUCUGCGAUCUACUGGGUUACCUAA,0.0876 ± 0.015
14,CUUAUCCUCUGAUCUACUGGGUUACCUAA,0.123 ± 0.029
15,CUUAACCUCUGGAUCUGCUGGGUUACCUAA,0.097 ± 0.028
16,CUUAUCCUCUGGAGUCUACUGGGUUACCUAA,0.175 ± 0.039
17,CUUAUCCUCUGGAUCUACUGGGUUUCCAAA,0.134 ± 0.047
18,CUUAAGGACUGGAUCUACUGGGUUACCUAG [g2:g22:cont:t1G],0.0474 ± 0.017
19,CUUAUCCUCUGGUUCAACUGGGUUACCUAA,0.225 ± 0.063
20,CUUAACACUCUGGAUCUACUGGGUUACCUAA,0.0824 ± 0.024
21,CUUAACCUCUGGAGUCUACUGGGUUACCUAA,0.135 ± 0.031
22,CUUAUCCUCUGGACCUACUGGGUUACCUAA,0.0996 ± 0.024
23,CUUAAGGUGUGGAUCUACUGGGUUACCUUA,0.0353 ± 0.011
24,CUUAAGCCCUGGAUCUACUGGGUUACCUAA,0.202 ± 0.041
25,CUUAUCCUCUGGAACUACUGGGUUAGCUAA,0.0654 ± 0.021
26,CUUAAGCUCUGGAUCUAGUGGGUUUCCUAA,0.0199 ± 0.0071
